# Source: PubChem BioAssay (Broad Institute)
# Yp Topo-I inh: Y. pestis Topo-I inhibition via cleavage products; Y. pestis Topo-I cleavage product accumulation, plate reader; activity, % at 10 µM; 360,000 tested, 0.064% active; AID 504884; in the data active = activity above about 50%, passing the limit was not always enough
# Mtb BioA inh: inhibitors of Mycobacterium tuberculosis BioA enzyme. purified M. tuberculosis BioA enzyme, plate reader. inhibition, % at 9.99 µM. 360,000 tested, 0.096% active; in the data active = inhibition above about 40%
# TcdB inh: blocks C. difficile toxin B glycohydrolase activity; inhibition, % at 9.99 µM; 350,000 tested, 0.24% active; AID 652162; TcdB glycohydrolase enzymatic assay, plate reader; in the data active = inhibition above about 10%
# PrP UTR inh: suppresses PrP 5' UTR mRNA reporter expression. cell-based PrP 5' UTR mRNA reporter, plate reader. inhibition, % (no concentration beside the values). 340,000 tested, 0.35% active. AID 488862; in the data active = inhibition above about 52%; also: 0 = median of the neutral control wells
# * = called active by the depositor; . = no result shown; ! = not confirmed by another sample. Hits are enriched below; roughly 0.53% of the tested compounds scored in any of these assays.
SMILES,Yp Topo-I inh,Mtb BioA inh,TcdB inh,PrP UTR inh
C[C@H](CO)N1C[C@H](C)[C@@H](CN(C)C(=O)Nc2ccc(C(F)(F)F)cc2)Oc2ncc(C#C[C@@H](C)O)cc2C1=O,.,-1,.,.
COc1c(N2CCN(C(=S)NCc3ccccc3)C(C)C2)c(F)cc2c(=O)c(C(=O)O)cn(C3CC3)c12 (configuration not stated),62*,0,.,7
COc1ccc(-n2c(-c3ccc(F)cc3)cnc2SCC(=O)NCc2ccco2)cc1,51*,.,.,-34
O=C(c1cc(-c2ccccc2Cl)nc2ccc(Br)cc12)N1CCN(c2ccccn2)CC1,55*,-1,0,-15
COc1ccc(C(O)(C(C)C)C(CN2CCOCC2)c2ccccc2)cc1 (configuration not stated),15,-1,21*,-9
CC1CC(C)CN(c2nc3c(c(=O)n(C)c(=O)n3C)n2CCSc2ncccn2)C1 (configuration not stated),16,0,0,-5
O=S(=O)(Nc1ccc2cn[nH]c2c1)c1ccc(C(F)(F)F)cc1,-7,3,2,-8
CSc1ccc(CN(C)C(=O)c2cc3ccccc3o2)cc1,54*,3,1,-29
O=C(Nc1cc(S(=O)(=O)N2CCOCC2)ccc1N1CCOCC1)c1ccccc1Cl,14,1,14*,-28
C[C@H](CO)N1C[C@H](C)[C@@H](CN(C)C(=O)Nc2ccc(C(F)(F)F)cc2)Oc2c(NS(=O)(=O)c3cn(C)cn3)cccc2C1=O,16,-1,13*!,-10
O=C(C[C@H]1C=C[C@@H](NC(=O)NC2CCCCC2)[C@@H](CO)O1)NCc1ccc(F)cc1,.,-1,1,.
CCCCn1c(-c2ccccc2C)nc2cc3[nH]c(=O)c(C(C)C)nc3cc21,21,4,11*,-11
Cc1noc(C)c1NC(=O)Nc1ccc2c(c1)C(=O)N([C@H](C)CO)C[C@@H](C)[C@H](CN(C)S(C)(=O)=O)OCCCC[C@@H](C)O2,.,1,-1,.
Cc1ccc(S(=O)(=O)N[C@@H]2CC[C@@H](CCNC(=O)C3CCCC3)O[C@@H]2CO)cc1,.,-2,-2,.
CCOc1ccccc1CNC(c1ccccc1)c1ccccc1,52*,-1,-2,-29
CC(C)C#Cc1cnc2c(c1)C(=O)N([C@H](C)CO)C[C@H](C)[C@@H](CN(C)C(=O)c1ccc3c(c1)OCO3)O2,.,2,0,.
CN(C)/C=C(\C#N)C(=O)Nc1ccc(O)cc1F,1,.,19*,-17
CN(C)CC(=O)Nc1ccc2c(c1)[C@@H]1C[C@@H](CC(=O)NCc3ccc(Cl)cc3)O[C@H](CO)[C@@H]1O2,.,1,-2,.
O=C(Nc1ccc(Nc2ccccc2)cc1)c1ccccc1,.,.,1,.
C/C(=N\Nc1ccc(Cl)c(C(=O)O)c1)c1ccccn1,-4,.,-3,-15
COc1ccc(S(=O)(=O)N2C[C@@H](O)COC[C@@H]3O[C@H](CC(=O)NCc4ccc(Cl)c(Cl)c4)CC[C@H]32)cc1,.,-1,1,.
N#C/C(=C\c1ccc(O)c(O)c1)C(=O)N1CCCC1,4,.,1,-14
CO[C@H]1CN(C)C(=O)c2cc(NC(=O)Nc3cccc(F)c3)ccc2OC[C@H](C)N(C(C)=O)C[C@@H]1C,.,-1,-1,.
CCOC(=O)Cc1csc(SCC(=O)Nc2cc(Cl)ccc2Oc2ccccc2)n1,68*,.,.,-12
COC(=O)c1ccc(NC(=S)Nc2ccc(O)cc2)cc1,-4,.,10*,0
SMILES,Yp Topo-I inh,Mtb BioA inh,TcdB inh,PrP UTR inh
Nc1ccc2c(c1)Nc1ccccc1CC2,-35,.,15*,-40
CC(C)NC(=O)Nc1ccc2c(c1)CC(=O)N([C@@H](C)CO)C[C@H](C)[C@H](CN(C)C(=O)NC(C)C)O2,.,-2,0,.
O=C(NC(=S)Nc1ccccc1[N+](=O)[O-])c1ccccc1,-14,.,1,-37
C/C(=N\Nc1ncc(Cl)cc1Cl)c1ccccn1,2,.,.,78*
CCCCOC(=O)NC1CCc2cc(OC)c(OC)c(OC)c2-c2ccc(SC)c(=O)cc21 (configuration not stated),10,.,1,38
COCC(=O)Nc1ccc2c(c1)[C@@H]1C[C@@H](CC(=O)N(C)C)O[C@@H](CO)[C@@H]1O2,.,-2,0,.
Cc1nn(Cc2ccc(F)cc2)c(Cl)c1/C=N/NC(=O)c1cccnc1,-3,98*,2,-26
C[C@@H]1CN([C@@H](C)CO)S(=O)(=O)c2ccc(C#Cc3ccncc3)cc2O[C@H]1CN(C)C(=O)C1CC1,.,1,11*,.
O=c1c2ccc(Cl)cc2[nH]c(=S)n1-c1cccnc1,-12,.,10*,-26
C[C@@H]1CN([C@@H](C)CO)C(=O)Cc2cc(NC(=O)Cc3ccccc3)ccc2O[C@H]1CN(C)C,.,-5,0,.
O=c1ccc2[n+]([O-])c3ccc(O)cc3oc-2c1,396*,.,-3,-31
Cc1nc2[nH]c(=S)[nH]c2c(=O)[nH]1,3,0,29*,-6
O=C(Nc1ccc(N2CCOCC2)c(Cl)c1)c1ccc2c(c1)OCCO2,7,-1,21*,-16
